PubChem BioAssay (NCATS)
Results filed as inconclusive are left out. Active and inactive are the calls of the source. Calls come from the whole dose curve; as a rule, active = well fitted curve in the direction sought with a large enough effect; inconclusive = small, poorly fitted or top-dose-only effect, or another doubt; inactive = no such curve, though single readings can be large; an effect the other way counts as inactive or inconclusive.

Key:
[1] = target: Cytochrome P450 3A4 (Homo sapiens) (UniProt P08684); test: qHTS Assay for Inhibitors and Substrates of Cytochrome P450 3A4 (AID 884); note: % is set by controls: 0 for no effect and ±100 for the full control effect; nearly all actives have a fitted effect of over 50% in size
How it was run: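 Luminescent readout of luciferin produced by CYP3A4 (20 nM) dealkylation of Luciferin-PPXE, 25 uM (its KM). NADPH-driven reaction ran 60 min at RT after 10 min compound preincubation; data scaled to 57 uM ketoconazole as 100% inhibition.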

[2] = Confirmation and Secondary Assay for Modulators of Hemoglobin Beta Chain Splicing at IVS2 654 locus (AID 910);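 note: per-well total GFP intensity by laser scanning cytometry after 2-day treatment; % of control where 0% means no effect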
How it was run: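 HeLa cells stably carrying EGFP interrupted by mutant beta-globin IVS2-654 intron (CMV-driven) were treated with compound for 2 days at 37C; corrected splicing was scored as total peak GFP intensity per well (488 nm excitation, 500-520 nm emission).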

[3] = Confirmation and Secondary Assay for Modulators of Hemoglobin Beta Chain Splicing at IVS2 705 locus (AID 930);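 note: HeLa cells stably expressing the EGFP-705 splicing reporter; GFP fluorescence per well restored by corrected splicing of the IVS2-705 intron in EGFP; % of control where 0% means no effect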
How it was run: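 HeLa EGFP-705 reporter; 500 cells/well, o/n 37C 5% CO2; cpd 2 d; 488 ex/500-520 em laser scan; total peak GFP intensity/well. Ref: 500 nM […] antisense PNA.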

[4] = target: Ubiquitin carboxyl-terminal hydrolase 1 (Homo sapiens) (UniProt O94782); test: Inhibitors of USP1/UAF1: Pilot qHTS (AID 504865);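 note: rhodamine fluorescence freed from ubiquitin-rhodamine substrate followed over time; top concentration of the series differs between compounds; % is set by controls: 0 for no effect and ±100 for the full control effect; nearly all actives have a fitted effect of over 35% in size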
How it was run: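 USP1/UAF1 complex (1nM) preincubated with compound 15 min at room temperature, then Ub-Rho substrate (150nM final) added. Fluorescence read kinetically at 480/540 nm, 6 reads every 60 seconds. Buffer: 50mM HEPES pH 7.8, 0.5mM EDTA, 0.1 mg/ml BSA, 1mM TCEP, 0.01% Tween-20.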

[5] = target: Luciferin 4-monooxygenase (Photinus pyralis) (UniProt P08659); test: Biochemical firefly luciferase enzyme assay for NPC (AID 624030);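 note: purified P. pyralis luciferase at 10 nM with luciferin and ATP substrate; 0% = DMSO and -100% = full luciferase inhibition by PTC124 control; nearly all actives have a fitted effect of over 70% in size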
How it was run: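 Counter-screen for direct inhibition of the luciferase enzyme by approved-drug library compounds, run at 10 nM enzyme in 50 mM Tris acetate (final). Luminescence was read within 5 min of enzyme-buffer addition and normalized to PTC124 versus DMSO (0%).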

[6] = qHTS profiling for inhibitors of Plasmodium falciparum proliferation (AID 504749);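 note: 0% = DMSO vehicle and full inhibition = artemisinin control; nearly all actives have a fitted effect of over 60% in size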; details: P. falciparum in erythrocytes, SYBR Green DNA, 72 h, at 28.7 µM (top of the series)
How it was run: (§1)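 Fluorescence of SYBR Green-bound parasite DNA, read at 485/535 nm, served as the growth measure. Infected erythrocytes were cultured with compound 72 h; artemisinin (0.29 uM) and DMSO wells defined the normalization range.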

CP192 = test: as above; details: P. falciparum in erythrocytes, SYBR Green DNA, 72 h; series mostly up to 28.7 µM
How it was run: as §1

CP201 = test: as above; details: P. falciparum in erythrocytes, SYBR Green DNA, 72 h; series mostly up to 28.7 µM
How it was run: as §1

CP211 = test: as above; details: P. falciparum in erythrocytes, SYBR Green DNA, 72 h; series mostly up to 28.7 µM
How it was run: as §1

CP262 = test: as above; details: P. falciparum in erythrocytes, SYBR Green DNA, 72 h; series mostly up to 28.7 µM
How it was run: as §1

CP268 = test: as above; details: P. falciparum in erythrocytes, SYBR Green DNA, 72 h; series mostly up to 28.7 µM
How it was run: as §1

CP269 = test: as above; details: P. falciparum in erythrocytes, SYBR Green DNA, 72 h; series mostly up to 28.7 µM
How it was run: as §1

CP315 = test: as above; details: P. falciparum in erythrocytes, SYBR Green DNA, 72 h; series mostly up to 28.7 µM
How it was run: as §1

CP325 = test: as above; details: P. falciparum in erythrocytes, SYBR Green DNA, 72 h; series mostly up to 28.7 µM
How it was run: as §1

CP329 = test: as above; details: P. falciparum in erythrocytes, SYBR Green DNA, 72 h; series mostly up to 28.7 µM
How it was run: as §1

FAB9 = test: as above; details: P. falciparum in erythrocytes, SYBR Green DNA, 72 h; series mostly up to 28.7 µM
How it was run: as §1

JCK = test: as above; details: P. falciparum in erythrocytes, SYBR Green DNA, 72 h; series mostly up to 28.7 µM
How it was run: as §1

PC49 = test: as above; details: P. falciparum in erythrocytes, SYBR Green DNA, 72 h; series mostly up to 28.7 µM
How it was run: as §1

[7] = Inducers of the Endoplasmic Reticulum Stress Response (ERSR) in human glioma: Validation (AID 504836); note: 0% is about no effect
How it was run: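 Stably transfected U87-MG human glioma cells carrying a GRP78-based luminescent sensor were seeded at 1000 cells/well, pin-dosed with compounds and incubated 16 h. Luciferase reagent was then added, and end-point luminescence was read after 10 min at room temperature.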

Sequence of Luciferin 4-monooxygenase (Photinus pyralis) (P08659 whole entry, looked up): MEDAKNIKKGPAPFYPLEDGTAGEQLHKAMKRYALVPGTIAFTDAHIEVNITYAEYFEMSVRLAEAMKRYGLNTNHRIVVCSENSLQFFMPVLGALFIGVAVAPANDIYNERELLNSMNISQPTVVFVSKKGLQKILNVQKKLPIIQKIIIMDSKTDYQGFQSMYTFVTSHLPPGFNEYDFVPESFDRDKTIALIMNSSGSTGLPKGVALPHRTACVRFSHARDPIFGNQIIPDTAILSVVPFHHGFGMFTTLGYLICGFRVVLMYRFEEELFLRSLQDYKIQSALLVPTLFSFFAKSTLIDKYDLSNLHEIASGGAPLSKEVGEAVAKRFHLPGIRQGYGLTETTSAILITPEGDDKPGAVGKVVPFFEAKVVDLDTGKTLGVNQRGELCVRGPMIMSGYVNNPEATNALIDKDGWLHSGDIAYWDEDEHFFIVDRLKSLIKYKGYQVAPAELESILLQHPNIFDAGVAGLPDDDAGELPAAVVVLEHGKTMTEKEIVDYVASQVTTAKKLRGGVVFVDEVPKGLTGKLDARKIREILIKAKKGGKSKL
Sequence of Ubiquitin carboxyl-terminal hydrolase 1 (Homo sapiens) (O94782 whole entry, looked up): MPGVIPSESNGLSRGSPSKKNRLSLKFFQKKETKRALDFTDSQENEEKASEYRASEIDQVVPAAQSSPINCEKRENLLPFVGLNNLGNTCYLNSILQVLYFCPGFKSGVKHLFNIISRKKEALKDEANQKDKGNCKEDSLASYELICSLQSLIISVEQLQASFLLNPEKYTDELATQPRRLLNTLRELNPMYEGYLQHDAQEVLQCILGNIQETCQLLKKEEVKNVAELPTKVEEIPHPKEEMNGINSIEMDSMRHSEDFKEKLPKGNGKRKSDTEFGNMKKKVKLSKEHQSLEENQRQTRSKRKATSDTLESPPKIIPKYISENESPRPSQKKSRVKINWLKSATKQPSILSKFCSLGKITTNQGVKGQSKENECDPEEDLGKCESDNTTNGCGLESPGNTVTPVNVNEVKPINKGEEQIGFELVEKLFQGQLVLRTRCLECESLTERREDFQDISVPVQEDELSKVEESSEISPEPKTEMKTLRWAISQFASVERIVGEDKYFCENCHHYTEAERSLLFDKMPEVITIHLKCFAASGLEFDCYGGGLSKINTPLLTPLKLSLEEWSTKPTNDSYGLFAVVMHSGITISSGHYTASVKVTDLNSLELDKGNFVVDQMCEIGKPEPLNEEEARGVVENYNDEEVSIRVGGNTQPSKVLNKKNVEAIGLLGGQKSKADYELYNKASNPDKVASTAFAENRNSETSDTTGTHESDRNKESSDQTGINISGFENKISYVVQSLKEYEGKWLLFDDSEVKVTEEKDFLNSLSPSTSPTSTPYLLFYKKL
Sequence of Cytochrome P450 3A4 (Homo sapiens) (P08684 whole entry, looked up): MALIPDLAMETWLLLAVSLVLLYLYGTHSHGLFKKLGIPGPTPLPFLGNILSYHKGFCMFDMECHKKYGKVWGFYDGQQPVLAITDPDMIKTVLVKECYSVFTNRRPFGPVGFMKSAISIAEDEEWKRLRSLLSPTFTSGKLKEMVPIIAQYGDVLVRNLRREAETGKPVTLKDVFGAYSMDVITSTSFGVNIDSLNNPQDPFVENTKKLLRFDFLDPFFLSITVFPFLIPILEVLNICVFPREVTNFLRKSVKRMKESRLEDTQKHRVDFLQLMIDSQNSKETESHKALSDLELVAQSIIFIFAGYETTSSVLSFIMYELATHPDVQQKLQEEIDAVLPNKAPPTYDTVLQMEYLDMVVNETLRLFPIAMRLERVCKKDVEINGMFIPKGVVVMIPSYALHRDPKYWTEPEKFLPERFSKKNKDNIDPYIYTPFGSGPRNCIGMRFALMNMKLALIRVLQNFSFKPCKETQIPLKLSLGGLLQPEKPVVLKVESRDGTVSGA

O=[N+]([O-])OC1CO[C@H]2C(O[N+](=O)[O-])COC12 (stereo not given in full)
inactive: Potency [1] | Potency [2] | outcome [3] | Potency [4] | Potency [5] | activity, negative = inhibition ([6]; parasite line A) -2.15% | activity, negative = inhibition ([6]; parasite line B) 1.56% | Potency (CP192) | Potency (CP201) | Potency (CP211) | Potency (CP262) | Potency (CP268) | Potency (CP269) | Potency (CP315) | Potency (CP325) | Potency (CP329) | Potency (FAB9) | Potency (JCK) | Potency (PC49)

CC(=O)O[C@H]1C[C@H](O[C@H]2[C@@H](O)CC(O[C@H]3[C@@H](O)C[C@H](O[C@H]4CC[C@@]5(C)[C@H](CC[C@@H]6[C@@H]5CC[C@]5(C)[C@@H](C7=CC(=O)OC7)CC[C@]65O)C4)O[C@@H]3C)O[C@@H]2C)O[C@H](C)[C@H]1O[C@@H]1O[C@H](CO)[C@@H](O)[C@H](O)[C@H]1O (stereo not given in full)
inactive: Potency [4] | Potency [5] | activity, negative = inhibition ([6]; parasite line A) 9.47% | activity, negative = inhibition ([6]; parasite line B) 16.3% | Potency (CP192) | Potency (CP201) | Potency (CP211) | Potency (CP262) | Potency (CP268) | Potency (CP269) | Potency (CP315) | Potency (CP325) | Potency (CP329) | Potency (FAB9) | Potency (JCK) | Potency (PC49)

CC(=O)Oc1ccc2c3c1OC1[C@@H](OC(C)=O)C=C[C@H]4[C@H](C2)N(C)CC[C@]314 (stereo not given in full)
inactive: Potency [4] | Potency [5] | activity, negative = inhibition ([6]; parasite line A) 15.5% | activity, negative = inhibition ([6]; parasite line B) 9.45% | Potency (CP192) | Potency (CP201) | Potency (CP211) | Potency (CP262) | Potency (CP268) | Potency (CP269) | Potency (CP315) | Potency (CP325) | Potency (CP329) | Potency (FAB9) | Potency (JCK) | Potency (PC49)

CCCN1CCCC2Cc3nc(N)ncc3CC21 (stereo not given)
inactive: Potency [4] | Potency [5] | activity, negative = inhibition ([6]; parasite line A) 2.28% | activity, negative = inhibition ([6]; parasite line B) 5.03% | Potency (CP192) | Potency (CP201) | Potency (CP211) | Potency (CP262) | Potency (CP268) | Potency (CP269) | Potency (CP315) | Potency (CP325) | Potency (CP329) | Potency (FAB9) | Potency (JCK) | Potency (PC49)

C#CCN1CC(=O)N(COC(=O)[C@@H]2[C@@H](C=C(C)C)C2(C)C)C1=O
inactive: Potency [5] | activity, negative = inhibition ([6]; parasite line A) 4.89% | activity, negative = inhibition ([6]; parasite line B) 10.9% | Potency (CP192) | Potency (CP201) | Potency (CP211) | Potency (CP262) | Potency (CP268) | Potency (CP269) | Potency (CP315) | Potency (CP325) | Potency (CP329) | Potency (FAB9) | Potency (JCK) | Potency (PC49)

Nc1nc(O)c(-c2ccccc2)o1
inactive: Potency [4] | Potency [5] | activity, negative = inhibition ([6]; parasite line A) 12.1% | activity, negative = inhibition ([6]; parasite line B) 6.38% | Potency (CP192) | Potency (CP201) | Potency (CP211) | Potency (CP262) | Potency (CP268) | Potency (CP269) | Potency (CP315) | Potency (CP325) | Potency (CP329) | Potency (FAB9) | Potency (JCK) | Potency (PC49)

COC(=O)C1C(OC(=O)c2ccccc2)CC2CCC1N2C (stereo not given)
inactive: Potency [4] | Potency [5] | activity, negative = inhibition ([6]; parasite line A) 9.75% | activity, negative = inhibition ([6]; parasite line B) -3.4% | Potency (CP192) | Potency (CP201) | Potency (CP211) | Potency (CP262) | Potency (CP268) | Potency (CP269) | Potency (CP315) | Potency (CP325) | Potency (CP329) | Potency (FAB9) | Potency (JCK) | Potency (PC49)

NC(N)=NC(=O)c1nc(Cl)c(N2CCCCCC2)nc1N
inactive: outcome [7]
